Tests used:
[1] = test system: Tyrosine-protein kinase ABL1 (Homo sapiens), P00519 [T315I]; settings: at 1 µM
[2] = test system: Tyrosine-protein kinase ABL1 (Homo sapiens), P00519 [Y253F]; settings: at 0.1 µM
[3] = test system: Tyrosine-protein kinase ABL1 (Homo sapiens), P00519 [Y253F]; settings: at 1 µM
[4] = target: Tyrosine-protein kinase ABL1 (Homo sapiens) (UniProt P00519); settings: at 0.1 µM
[5] = target: Tyrosine-protein kinase ABL1 (Homo sapiens) (UniProt P00519); settings: at 1 µM
[6] = target: ALK tyrosine kinase receptor (Homo sapiens) (UniProt Q9UM73); settings: at 0.1 µM
Sequence of ALK tyrosine kinase receptor (Homo sapiens) (Q9UM73 19-1620 limits assumed): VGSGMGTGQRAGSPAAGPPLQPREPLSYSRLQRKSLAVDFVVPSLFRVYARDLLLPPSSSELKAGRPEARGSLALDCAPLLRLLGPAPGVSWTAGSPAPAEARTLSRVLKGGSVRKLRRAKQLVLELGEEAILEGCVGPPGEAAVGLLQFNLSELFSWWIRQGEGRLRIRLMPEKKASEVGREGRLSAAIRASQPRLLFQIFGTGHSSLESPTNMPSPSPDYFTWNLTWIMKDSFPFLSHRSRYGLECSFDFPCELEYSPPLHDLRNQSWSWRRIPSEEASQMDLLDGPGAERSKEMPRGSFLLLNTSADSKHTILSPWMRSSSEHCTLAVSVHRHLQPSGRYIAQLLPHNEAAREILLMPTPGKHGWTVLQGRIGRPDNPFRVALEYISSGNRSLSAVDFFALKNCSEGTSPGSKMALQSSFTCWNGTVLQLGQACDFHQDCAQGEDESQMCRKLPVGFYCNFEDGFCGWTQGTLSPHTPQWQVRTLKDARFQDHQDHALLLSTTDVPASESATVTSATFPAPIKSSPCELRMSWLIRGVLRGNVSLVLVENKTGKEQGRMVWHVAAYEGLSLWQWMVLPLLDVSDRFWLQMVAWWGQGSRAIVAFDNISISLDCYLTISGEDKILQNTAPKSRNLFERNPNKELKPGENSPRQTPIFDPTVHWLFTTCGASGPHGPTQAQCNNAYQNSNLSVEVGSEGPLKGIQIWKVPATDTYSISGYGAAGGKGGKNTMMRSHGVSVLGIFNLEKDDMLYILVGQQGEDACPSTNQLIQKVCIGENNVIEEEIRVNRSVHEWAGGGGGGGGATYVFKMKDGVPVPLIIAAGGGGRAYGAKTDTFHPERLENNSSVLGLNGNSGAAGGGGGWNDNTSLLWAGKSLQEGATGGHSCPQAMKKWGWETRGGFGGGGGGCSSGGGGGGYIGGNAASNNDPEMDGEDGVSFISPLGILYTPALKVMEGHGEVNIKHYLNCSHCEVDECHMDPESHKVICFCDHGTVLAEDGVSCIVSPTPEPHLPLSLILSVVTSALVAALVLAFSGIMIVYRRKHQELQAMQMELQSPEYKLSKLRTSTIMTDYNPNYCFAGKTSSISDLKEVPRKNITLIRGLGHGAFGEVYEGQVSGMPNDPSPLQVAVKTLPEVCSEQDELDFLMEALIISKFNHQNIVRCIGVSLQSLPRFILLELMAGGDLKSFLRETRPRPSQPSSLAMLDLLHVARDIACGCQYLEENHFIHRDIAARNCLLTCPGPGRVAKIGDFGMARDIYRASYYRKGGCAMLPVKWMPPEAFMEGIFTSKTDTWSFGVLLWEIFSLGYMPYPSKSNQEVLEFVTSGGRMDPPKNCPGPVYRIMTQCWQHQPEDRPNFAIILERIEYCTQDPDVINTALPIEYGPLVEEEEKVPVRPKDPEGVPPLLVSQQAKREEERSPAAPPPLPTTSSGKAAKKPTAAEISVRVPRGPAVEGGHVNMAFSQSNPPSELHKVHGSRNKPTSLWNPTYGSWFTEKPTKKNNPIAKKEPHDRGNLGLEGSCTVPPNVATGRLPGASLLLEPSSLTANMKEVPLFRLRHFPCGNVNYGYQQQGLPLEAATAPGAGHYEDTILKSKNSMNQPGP

[7] = target: ALK tyrosine kinase receptor (Homo sapiens) (UniProt Q9UM73); settings: at 1 µM
[8] = target: Tyrosine-protein kinase ABL2 (Homo sapiens) (UniProt P42684); settings: at 0.1 µM
Sequence of Tyrosine-protein kinase ABL2 (Homo sapiens) (P42684 whole entry): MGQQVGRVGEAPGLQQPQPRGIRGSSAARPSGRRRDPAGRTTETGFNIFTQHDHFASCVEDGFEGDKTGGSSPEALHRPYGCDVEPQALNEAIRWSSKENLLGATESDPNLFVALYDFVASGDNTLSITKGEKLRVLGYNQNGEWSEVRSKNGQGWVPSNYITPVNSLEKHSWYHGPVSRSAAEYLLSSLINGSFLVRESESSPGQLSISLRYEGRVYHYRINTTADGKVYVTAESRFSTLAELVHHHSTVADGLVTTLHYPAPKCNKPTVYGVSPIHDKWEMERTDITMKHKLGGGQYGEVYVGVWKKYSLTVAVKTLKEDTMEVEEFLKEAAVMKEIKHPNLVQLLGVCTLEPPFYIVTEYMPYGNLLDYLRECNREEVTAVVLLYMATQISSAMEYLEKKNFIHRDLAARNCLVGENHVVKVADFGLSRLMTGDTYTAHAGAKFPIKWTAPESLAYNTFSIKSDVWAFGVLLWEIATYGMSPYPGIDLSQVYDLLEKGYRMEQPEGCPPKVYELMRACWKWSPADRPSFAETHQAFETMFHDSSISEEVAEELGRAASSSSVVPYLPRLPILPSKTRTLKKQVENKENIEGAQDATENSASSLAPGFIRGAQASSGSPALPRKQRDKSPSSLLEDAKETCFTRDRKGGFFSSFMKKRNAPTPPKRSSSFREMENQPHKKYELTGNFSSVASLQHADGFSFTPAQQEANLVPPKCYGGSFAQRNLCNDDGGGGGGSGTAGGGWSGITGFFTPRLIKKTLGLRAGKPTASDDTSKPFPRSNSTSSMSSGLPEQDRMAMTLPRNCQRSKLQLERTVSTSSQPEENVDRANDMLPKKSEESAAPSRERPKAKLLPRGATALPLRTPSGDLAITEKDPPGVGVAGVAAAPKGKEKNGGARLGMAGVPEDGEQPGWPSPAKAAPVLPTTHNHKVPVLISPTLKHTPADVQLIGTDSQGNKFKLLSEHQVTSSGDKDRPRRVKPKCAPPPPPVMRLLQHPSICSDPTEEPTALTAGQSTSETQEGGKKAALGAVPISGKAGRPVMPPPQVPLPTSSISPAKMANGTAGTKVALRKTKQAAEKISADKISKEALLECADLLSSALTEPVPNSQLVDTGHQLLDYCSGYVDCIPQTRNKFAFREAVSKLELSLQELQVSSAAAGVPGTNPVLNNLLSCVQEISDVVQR

[9] = target: Tyrosine-protein kinase ABL2 (Homo sapiens) (UniProt P42684); settings: at 1 µM
[10] = target: Tyrosine-protein kinase receptor UFO (Homo sapiens) (UniProt P30530); settings: at 0.1 µM
[11] = target: Tyrosine-protein kinase receptor UFO (Homo sapiens) (UniProt P30530); settings: at 1 µM
[12] = target: Tyrosine-protein kinase Blk (Homo sapiens) (UniProt P51451); settings: at 0.1 µM
Sequence of Tyrosine-protein kinase Blk (Homo sapiens) (P51451 2-505 limits assumed): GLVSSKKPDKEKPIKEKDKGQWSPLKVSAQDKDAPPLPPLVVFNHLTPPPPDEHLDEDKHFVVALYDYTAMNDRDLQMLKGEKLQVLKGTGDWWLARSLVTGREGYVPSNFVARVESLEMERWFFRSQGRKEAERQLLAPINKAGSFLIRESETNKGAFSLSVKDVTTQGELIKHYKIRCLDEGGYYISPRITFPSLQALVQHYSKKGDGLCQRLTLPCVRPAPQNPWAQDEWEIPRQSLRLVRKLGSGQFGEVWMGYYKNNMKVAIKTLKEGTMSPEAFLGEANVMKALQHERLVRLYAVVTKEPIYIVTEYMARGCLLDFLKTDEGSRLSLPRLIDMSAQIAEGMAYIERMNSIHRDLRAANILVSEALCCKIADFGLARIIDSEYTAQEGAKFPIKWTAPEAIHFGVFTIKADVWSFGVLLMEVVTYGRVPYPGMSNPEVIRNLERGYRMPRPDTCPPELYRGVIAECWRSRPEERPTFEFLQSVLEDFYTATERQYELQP

[13] = target: Tyrosine-protein kinase Blk (Homo sapiens) (UniProt P51451); settings: at 1 µM
[14] = target: T1, Cytoplasmic tyrosine-protein kinase BMX (Homo sapiens) (UniProt P51813); settings: at 0.1 µM
T1 sequence (whole entry): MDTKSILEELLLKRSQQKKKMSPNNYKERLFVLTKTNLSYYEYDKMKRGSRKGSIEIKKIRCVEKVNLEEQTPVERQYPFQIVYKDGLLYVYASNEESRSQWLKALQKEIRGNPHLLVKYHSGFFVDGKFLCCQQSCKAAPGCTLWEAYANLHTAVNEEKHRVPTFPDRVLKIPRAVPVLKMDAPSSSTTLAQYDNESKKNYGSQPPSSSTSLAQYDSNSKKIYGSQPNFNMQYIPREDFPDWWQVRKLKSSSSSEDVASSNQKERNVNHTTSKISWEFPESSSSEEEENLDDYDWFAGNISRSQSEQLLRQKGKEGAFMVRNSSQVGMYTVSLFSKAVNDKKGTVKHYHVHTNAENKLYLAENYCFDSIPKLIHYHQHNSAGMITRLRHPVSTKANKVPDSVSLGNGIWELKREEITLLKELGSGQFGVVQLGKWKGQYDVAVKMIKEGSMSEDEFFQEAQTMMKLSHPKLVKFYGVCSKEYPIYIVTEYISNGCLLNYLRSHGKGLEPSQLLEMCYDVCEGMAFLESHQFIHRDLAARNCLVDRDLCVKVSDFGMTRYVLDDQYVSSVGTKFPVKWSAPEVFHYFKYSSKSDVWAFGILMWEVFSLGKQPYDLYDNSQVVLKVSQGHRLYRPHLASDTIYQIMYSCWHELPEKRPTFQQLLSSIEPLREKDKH

[15] = target: T1, Cytoplasmic tyrosine-protein kinase BMX (Homo sapiens); settings: at 1 µM
[16] = target: Protein-tyrosine kinase 6 (Homo sapiens) (UniProt Q13882); settings: at 0.1 µM
Sequence of Protein-tyrosine kinase 6 (Homo sapiens) (Q13882 whole entry, looked up): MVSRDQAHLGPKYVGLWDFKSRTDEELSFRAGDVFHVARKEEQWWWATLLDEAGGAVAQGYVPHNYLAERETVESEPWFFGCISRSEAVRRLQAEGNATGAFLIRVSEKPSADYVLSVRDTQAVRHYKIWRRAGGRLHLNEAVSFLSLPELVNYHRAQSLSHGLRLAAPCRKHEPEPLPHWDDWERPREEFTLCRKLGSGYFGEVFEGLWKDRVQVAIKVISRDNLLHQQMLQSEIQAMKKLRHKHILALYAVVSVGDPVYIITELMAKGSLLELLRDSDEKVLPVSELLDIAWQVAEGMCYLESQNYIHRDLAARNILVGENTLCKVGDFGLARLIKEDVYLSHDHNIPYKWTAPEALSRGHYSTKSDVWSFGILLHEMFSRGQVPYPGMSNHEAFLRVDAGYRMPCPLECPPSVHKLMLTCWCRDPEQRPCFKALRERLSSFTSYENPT

[17] = target: Protein-tyrosine kinase 6 (Homo sapiens) (UniProt Q13882); settings: at 1 µM
[18] = target: Tyrosine-protein kinase BTK (Homo sapiens) (UniProt Q06187); settings: at 0.1 µM
Sequence of Tyrosine-protein kinase BTK (Homo sapiens) (Q06187 whole entry): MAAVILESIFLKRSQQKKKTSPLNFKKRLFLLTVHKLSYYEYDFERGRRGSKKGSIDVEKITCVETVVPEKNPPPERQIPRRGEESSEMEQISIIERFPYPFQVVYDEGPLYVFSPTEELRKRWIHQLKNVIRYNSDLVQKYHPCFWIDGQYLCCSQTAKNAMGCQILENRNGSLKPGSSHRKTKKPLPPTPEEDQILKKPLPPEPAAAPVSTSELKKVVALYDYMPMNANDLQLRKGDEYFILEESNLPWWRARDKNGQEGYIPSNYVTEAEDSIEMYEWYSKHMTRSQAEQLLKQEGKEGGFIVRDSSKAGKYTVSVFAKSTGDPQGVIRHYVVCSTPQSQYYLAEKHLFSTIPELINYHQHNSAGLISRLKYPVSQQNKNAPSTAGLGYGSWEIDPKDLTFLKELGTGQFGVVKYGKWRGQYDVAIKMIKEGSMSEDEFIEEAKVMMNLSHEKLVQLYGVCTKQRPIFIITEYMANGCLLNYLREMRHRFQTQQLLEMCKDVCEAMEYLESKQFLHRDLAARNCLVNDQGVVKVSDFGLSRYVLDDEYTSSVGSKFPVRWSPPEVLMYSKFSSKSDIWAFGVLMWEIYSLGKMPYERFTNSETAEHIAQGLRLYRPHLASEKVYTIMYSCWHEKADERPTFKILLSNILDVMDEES

[19] = target: Tyrosine-protein kinase BTK (Homo sapiens) (UniProt Q06187); settings: at 1 µM
[20] = target: Tyrosine-protein kinase CSK (Homo sapiens) (UniProt P41240); settings: at 0.1 µM;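 further: value given is the averaged percent inhibition of CSK kinase activity, from the GSK PKIS kinase inhibitor set screening panel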
Sequence of Tyrosine-protein kinase CSK (Homo sapiens) (P41240 2-450 limits assumed): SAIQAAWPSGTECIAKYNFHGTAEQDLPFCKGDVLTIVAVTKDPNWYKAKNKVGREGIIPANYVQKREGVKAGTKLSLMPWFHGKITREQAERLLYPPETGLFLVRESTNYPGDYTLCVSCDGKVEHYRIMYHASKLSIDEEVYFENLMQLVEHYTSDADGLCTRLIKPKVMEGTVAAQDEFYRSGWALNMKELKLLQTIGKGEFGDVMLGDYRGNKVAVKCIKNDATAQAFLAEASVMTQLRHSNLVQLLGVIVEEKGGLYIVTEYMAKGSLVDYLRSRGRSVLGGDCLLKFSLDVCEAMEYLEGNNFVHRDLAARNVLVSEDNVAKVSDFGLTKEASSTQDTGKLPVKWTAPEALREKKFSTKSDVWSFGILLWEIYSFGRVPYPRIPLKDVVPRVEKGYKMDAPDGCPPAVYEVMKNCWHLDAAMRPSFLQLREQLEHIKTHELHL

SMILES | inhibition [1] | inhibition [2] | inhibition [3] | inhibition [4] | inhibition [5] | inhibition [6] | inhibition [7] | inhibition [8] | inhibition [9] | inhibition [10] | inhibition [11] | inhibition [12] | inhibition [13] | inhibition [14] | inhibition [15] | inhibition [16] | inhibition [17] | inhibition [18] | inhibition [19] | inhibition [20]
CCS(=O)(=O)c1ccc(OC)c(Nc2nccc(N(C)c3ccc4c(C)n[nH]c4c3)n2)c1 | 15% | 66.4% | 92.3% | 58% | 78.5% | 4.29% | 12.4% | 42% | 73.9% | -6.66% | -3.9% | 15.4% | 67.5% | 3.66% | 23.2% | 18.8% | 79.3% | 2.21% | 27.1% | 1.43%
CN(C)CCCn1c(-c2nonc2N)nc2cnccc21 | 1.3% | 2.05% | 4.68% | 2.69% | 4.71% | 2.82% | 4.63% | 3.56% | -5.79% | -7.29% | -8.31% | 1.44% | 3.44% | 3.45% | 3.08% | 0.2% | 3.36% | 0.72% | 0.12% | 1.79%
CS(=O)(=O)CCNCc1nc(-c2ccc3ncnc(Nc4ccc(OCc5cccc(C(F)(F)F)c5)cc4)c3c2)cs1 | 1.2% | 1.32% | 0.85% | 3.97% | 6.56% | 2.68% | 6.49% | 1.49% | 4.56% | -5.39% | -2.54% | 1.22% | 4.48% | 3.48% | 5.73% | -0.74% | 1.75% | 0.43% | 1.66% | 3.59%
C[C@@H](Oc1cc(-n2cnc3ccc(OCC4CCN(C)CC4)cc32)sc1C(N)=O)c1ccccc1C(F)(F)F | 13.7% | -1.07% | 1.43% | 0.74% | 2.7% | 1.57% | 20.8% | 0.15% | 3.87% | 3.82% | 12.8% | 1.16% | 14.4% | -1.33% | -2.09% | -0.71% | -4.24% | 0.52% | -1.06% | -4.98%
Cc1ccc(C(=O)NC2CC2)cc1-c1ccc2[nH]ncc2c1 | 2.89% | -1.37% | 0.48% | -0.56% | 0.77% | -1.6% | -1.66% | -1.18% | 0.73% | 3.54% | 6.55% | -1.8% | -1.6% | -2.64% | -6.39% | -2.14% | -3.93% | 0.06% | -1.33% | 
COc1ccc2ncnc(Nc3ccc(OCc4ccccc4)cc3)c2c1 | 3.21% | 2.03% | 1.02% | 1.65% | 4.79% | 0.66% | 0.87% | 2.72% | 4.53% | -3.58% | -5.04% | 2.17% | 6.3% | 2.68% | 2.81% | 0.54% | 9.39% | -0.01% | 1.33% | 2.5%
N#Cc1c(NC(=O)c2ccccc2F)sc2c1CCCC2 | 0.12% | -0.24% | 0.05% | 0.07% | 1.47% | -1.14% | 1.02% | -0.22% | 1.82% | 1.78% | 2.38% | -0.71% | 0.42% | -1.17% | -1.62% | 0.56% | -1.93% | 0.32% | -0.23% | -1.65%
O=C1Nc2ccc(-c3cccnc3)cc2C1=Cc1cc(Br)c(O)c(Br)c1 | 2.94% | 5.16% | 7.7% | 3.97% | 8.78% | 4.13% | 9.22% | 3.5% | 5.72% | -3.55% | -2.44% | 2.77% | 10.8% | -2.3% | 4.31% | 4.36% | 10.7% | 0.22% | 1.61% | 4.14%
CN(C)c1cc2c(Nc3ccc4c(cnn4Cc4ccccc4)c3)ncnc2cn1 | -1.27% | 1.19% | 3.05% | 2.46% | 5.43% | 2.86% | 4.13% | 1.06% | 8.48% | -6.03% | -3.44% | 3.2% | 22.6% | 3.53% | 20.8% | 5.3% | 29.2% | 1.09% | 9.11% | 6.06%
Cc1ccc2c(c1)/C(=N/Nc1ccc(S(N)(=O)=O)cc1)C(=O)N2 | 7.37% | -0.42% | 7.64% | 0.83% | 8.09% | 0.89% | 2.77% | 3.63% | 12.1% | -1.65% | 2.86% | 0.29% | 11.2% | 1.94% | -0.8% | -3.49% | -3.16% | 0.42% | 3.78% | -2.97%
COc1cccc(-n2ncc3c(N/N=C/c4ccc(S(C)(=O)=O)cc4)ncnc32)c1 | 87% | 86.2% | 94.7% | 62% | 73% | -3.22% | -1.6% | 45.4% | 61.7% | -1.8% | 1.34% | 7.91% | 38.4% | 10.1% | 30.7% | 6.33% | 26.8% | -4.35% | -3.39% | 5.8%
Oc1cccc(-c2nc(-c3ccccc3)[nH]c2-c2ccncc2)c1 | 8.47% | 11.9% | 44.9% | 8.48% | 43.3% | 3.1% | 4.75% | 13.2% | 50.8% | -4.03% | -0.19% | 2.99% | 8.82% | 7.29% | 8.97% | 13% | 55.4% | 2.03% | 2.36% | 6.74%
[O-][S+]1CCN(Cc2ccc(-c3ccc4ncnc(Nc5ccc(OCc6ccccc6)c(Cl)c5)c4c3)o2)CC1 | 1.03% | 0.95% | 2.06% | 2.3% | 4.26% | 2.04% | 8.58% | 1.82% | 3.39% | -2.39% | 0.46% | -0.34% | 6.7% | 0.31% | 2.05% | 0.38% | 11% | -1.44% | -0.83% | -0.03%
